Results on 104 compounds are retold here after PubChem BioAssay AID2551 (National Center for Advancing Translational Sciences (NCATS), 2010).

Hit rate of the full screen: of about 310,000 compounds, about 17,000 (5.5%) were called active. Entries that show only a call come without a potency. Not shown: some 11% with an inconclusive outcome. Calls follow the shape of the dose curve; as a rule, active = well fitted inhibition curve with a large enough effect; inconclusive = small, poorly fitted or top-dose-only effect, or effect the other way; inactive = no such curve, though single readings can be large or run the other way. Many of the other results were omitted from the sample, so actives are more common in it than they were.
Potency is read from the fitted curve at half-maximal effect.

For the test, the target named is Nuclear receptor ROR-gamma (Mus musculus) (UniProt P51450). Put plainly: qHTS for inhibitors of ROR gamma transcriptional activity. Also: nearly all actives have a fitted effect of over 60% in size. The note with it: Drosophila S2 Gal4-RORgamma UAS-luciferase reporter, 20 h; series mostly up to 53.6 µM. The method, boiled down: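 Stably transfected Drosophila Schneider cells are the test system, with ROR gamma fused to Gal4 and luciferase under UAS control; luminescence is read after 20 hr of 700 uM copper sulfate induction at ambient temperature.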
Sequence of Nuclear receptor ROR-gamma (Mus musculus) (P51450 whole entry, looked up, the tested form may be a part): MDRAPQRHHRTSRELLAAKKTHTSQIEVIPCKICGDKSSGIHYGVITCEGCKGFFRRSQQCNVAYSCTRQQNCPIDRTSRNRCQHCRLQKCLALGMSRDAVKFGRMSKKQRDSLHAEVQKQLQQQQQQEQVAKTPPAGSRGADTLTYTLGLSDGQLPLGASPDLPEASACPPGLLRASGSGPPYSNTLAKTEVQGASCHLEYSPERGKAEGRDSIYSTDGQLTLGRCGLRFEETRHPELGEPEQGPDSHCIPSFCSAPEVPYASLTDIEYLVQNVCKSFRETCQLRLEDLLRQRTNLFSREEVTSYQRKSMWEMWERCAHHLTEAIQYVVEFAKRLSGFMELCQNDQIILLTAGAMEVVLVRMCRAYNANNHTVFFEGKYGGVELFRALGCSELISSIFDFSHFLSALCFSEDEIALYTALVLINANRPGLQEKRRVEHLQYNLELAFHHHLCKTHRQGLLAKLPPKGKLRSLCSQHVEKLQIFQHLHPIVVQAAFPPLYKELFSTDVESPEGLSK
In general terms: qHTS replaces the single test concentration by a dilution series.
Regarding `Cc1ccc(N(Cc2ccccc2O)C(=O)c2ccccc2F)cc1`, the Potency entry is “inactive”.

Turning to `CCCc1cc(C(=O)N2CCCC(CO)(CCCc3ccccc3)C2)n(C)n1` (centres undefined), the Potency entry is “inactive”. Regarding `COc1cccc(NC(=O)C(C)Oc2ccccc2)c1` (centres undefined), the Potency entry was “inactive”. Take `CCCCCCC(=O)N(O)C1CC(=O)N(c2ccccc2)C1=O` (centres undefined): the Potency was 2.82 µM (active). The same measure for `CC(C)c1ccc(NC(=S)NC2CC3C=CC2C3)cc1` (centres undefined): 3.55 µM (active); for `Cc1cc(C(F)F)nn1CC(=O)NC1CCCCCC1`: “inactive”; for `O=C(Nc1c2c(nn1-c1ccccc1)CS(=O)(=O)C2)C1CCCC1`: “inactive”. For the compound `COc1ccc2c(Cl)c(C(=O)NCc3ccco3)sc2c1`, the Potency entry was “inactive”. Take `C=CCNC(=O)c1ccccc1SCc1c(C)noc1C`: the Potency entry is “inactive”. Take `CCN(CC)c1ccc(/C=N/Nc2nc(C)cc(=O)[nH]2)cc1`: the Potency entry is “inactive”. The same measure for `O=C(N/N=C/c1cc([N+](=O)[O-])ccc1O)/C(=C\c1cccs1)NC(=O)c1ccccc1`: 11.2 µM (active); for `CCOC(=O)c1sc(NC(=O)c2cc(S(=O)(=O)N3CCOCC3)ccc2C)nc1C`: “inactive”. For the compound `O=C(NCCc1c[nH]c2ccccc12)C1CCN(Cc2ccc(Br)cc2)CC1`, the Potency entry was “inactive”. For `CC(C)(C)OC(=O)CNC(=O)c1[nH]cnc1C(=O)N[C@@H](Cc1ccccc1)C(=O)OCc1ccccc1`, the Potency result was “inactive”.

Turning to `CC(C)CC(=O)NC(=S)Nc1ccc(F)cc1F`, the Potency entry was “inactive”. `Cc1nn(C)cc1C(=O)Nc1ccccc1Br`: the Potency entry was “inactive”. On to `CN(C)c1ccc(/C=C/C(=O)c2ccc(C(C)(C)C)cc2)cc1[N+](=O)[O-]`, for which the Potency entry was “inactive”. The same measure for `COc1ccc(C(=O)N/N=c2\oc3ccccc3cc2C(N)=O)cc1`: “inactive”; for `O=C(Nc1ccc2c(c1)OCCO2)c1cnccn1`: “inactive”; for `Cc1ccc(N2CCN(C(=O)c3cccs3)CC2)c(C)c1`: “inactive”. On to `COc1cc(C2C3=C(CCCC3=O)OC3=C2C(=O)CCC3)ccc1OCC(=O)Nc1ccccc1`, for which the Potency result is “inactive”.

In the case of `CNC(=S)NNC(=O)c1ccc(N(C)C)cc1`, the Potency entry is “inactive”. As to `COc1ccc2nc(SCC(=O)Nc3c(C)cc(C)cc3C)[nH]c2c1`, the Potency result was “inactive”. As for `COc1ccc(C(=O)/C=C/Nc2ccccn2)cc1`, the figure is 3.55 µM (active); as for `COC(=O)c1cc(Cl)c(NC(=O)c2ccco2)cc1OC`, “inactive”. The same measure for `Cc1c(Cl)cccc1NC(=O)CCC(=O)N/N=C/c1ccco1`: “inactive”; for `CCOC(=O)N1CCC(N2Cc3cccc(C(=O)Nc4c(C)cccc4CC)c3C2=O)CC1`: “inactive”; for `Cc1cccc(NC(=O)Nc2ccc(OCc3ccccc3)cc2)n1`: “inactive”. The same measure for `C=CCOC(=O)C1=C(C)OC(N)=C(C#N)C1c1ccc(F)cc1` (centres undefined): “inactive”; for `CCCOC(=O)Nc1sc2c(c1C(=O)OCC)CCC2`: “inactive”; for `COC(=O)Cn1cnc2scc(-c3ccc(C)c(C)c3)c2c1=O`: “inactive”. Take `CC(=O)Nc1cccc(NC(=O)CSc2nccn2Cc2ccc(F)cc2)c1`: the Potency entry was “inactive”. `O=C(CCc1nnc(Cc2ccc3c(c2)OCO3)o1)NCCc1ccccc1Cl`: the Potency entry is “inactive”. For the compound `COc1ccccc1N1CC(C(=O)Nc2nnc(SCC(=O)NC(C)C)s2)CC1=O` (centres undefined), the Potency result is “inactive”.

Consider `COc1ccc(CNC2CCCCC2)cc1`, for which the Potency result is “inactive”.

`Cc1ccc(CNC(=O)c2c(-c3ccccc3)noc2C)cc1`: the Potency result was “inactive”. Turning to `O=C(CNC(=O)Cc1ccccc1)N=Nc1c(O)[nH]c2ccc(Br)cc12`, the Potency result was “inactive”. The same measure for `Cc1cccc(NC(=S)Nc2ccc(Br)cc2)c1`: 7.08 µM (active). For the compound `COc1ccc(CCNC(=O)NS(=O)(=O)c2ccc(C)cc2)cc1OC`, the Potency result is “inactive”. As for `CC(C)n1c(O)c(N=Nc2ccccn2)c2ccccc21`, the figure is 8.91 µM (active). Turning to `CC(=O)c1nc2ccccc2n1Cc1ccccc1`, the Potency entry was “inactive”.

For `COc1ccccc1-c1nnc(SCC(=O)Nc2cc(C)on2)o1`, the Potency entry is “inactive”. The same measure for `NC(=O)c1c(Nc2nc3c(F)cccc3s2)sc2c1CCCC2`: 12.6 µM (active); for `CC(C)c1ccc(NC(=O)[C@@H](NC(=O)N2CC(=O)Nc3ccccc32)C(C)C)cc1`: “inactive”; for `COc1ccc(N(Cc2cc3ccc(C)cc3[nH]c2=O)S(=O)(=O)c2ccccc2)cc1`: “inactive”.

For the compound `NC(=O)CN1CCCC1c1ccc2c(c1)OCCO2` (centres undefined), the Potency result is “inactive”. The same measure for `CC(=O)c1cccc(NC(=O)CN2C(=O)c3cccnc3Oc3ccc(Cl)cc32)c1`: “inactive”; for `Cc1ccc(OCC(=O)NCCCNC(=O)c2cccnc2)cc1C`: “inactive”; for `O=C(/C=C/NNC(=O)c1cccc(Br)c1)c1ccccc1`: “inactive”. The same measure for `CCOC(=O)c1c(NC(=S)NC(=O)c2ccco2)sc2c1CCCC2`: 3.16 µM (active); for `CC(C)Cn1cnc2c1c(=O)n(CC(=O)NN)c(=O)n2Cc1ccccc1`: “inactive”.

As for `CCc1c(C)c2ccc(OC3CCCCC3=O)cc2oc1=O` (centres undefined), the Potency entry was “inactive”. As for `COC(=O)CSc1nnc(NC(=O)CCc2ccccc2)s1`, the entry is “inactive”; as for `O=C(Nc1nnc(-c2ccco2)o1)c1ccc(S(=O)(=O)N2CCOCC2)cc1`, 1.78 µM (active); as for `CCOC(=O)c1ccc(NC(=O)c2cccnc2)cc1`, “inactive”. As for `COc1ccnc2c1c(=O)n(Cc1cccc(F)c1)c(=O)n2C`, the entry is “inactive”. The same measure for `CC1(C(=O)O)CCC(C(=O)Nc2ccc(Cl)c(Cl)c2)C1(C)C` (centres undefined): “inactive”; for `O=C(Nc1ccc(C(=O)O)c(O)c1)c1ccccc1`: “inactive”.

With `O=C(CN1CCN(c2ccccc2)CC1)Nc1ccc(F)cc1`, the Potency result was “inactive”.

As for `CC(=O)N1c2ccc(S(=O)(=O)N3CCCC(C(=O)Nc4ccc(C)cc4C)C3)cc2CC1C` (centres undefined), the Potency result is “inactive”. For `COC(=O)c1c(NC(=O)c2ccc(S(=O)(=O)N3CCOCC3)cc2)sc2c1CCN(C(C)C)C2`, the Potency entry was “inactive”.

For the compound `CCOC(=O)c1cccnc1NC(=O)c1ccncc1`, the Potency result was “inactive”.

Consider `Cn1c(CCCOc2ccc(Cl)cc2Cl)n[nH]c1=S`, for which the Potency is 6.31 µM (active). With `C=CCn1c2ccccc2c2nnc(SCc3[nH]c(=O)[nH]c3C(=O)CCCCC(=O)OCC)nc21`, the Potency was 12.6 µM (active).

`CN(C(=O)COc1ccccc1)c1nnc(-c2ccncc2)s1`: the Potency entry was “inactive”. Consider `CCOc1ccc(CN2CCN(Cc3c[nH]c4ccccc34)CC2)cc1`, for which the Potency result is “inactive”. The same measure for `CCCCn1c(=S)[nH]c2cc(S(=O)(=O)N3CCCCC3)ccc21`: 11.2 µM (active); for `Cc1ccc(SCCSc2ncccn2)cc1`: “inactive”; for `CCNC(=O)CC1C(=O)N(c2ccc(OC)cc2)C(=O)N1CCOC` (centres undefined): “inactive”. Take `Cc1ccc(C)c(NC(=O)CCC(=O)NNC(=O)c2cccs2)c1`: the Potency result is “inactive”. Consider `CSc1ccccc1NC(=O)c1ccc2c(c1)CCN2S(C)(=O)=O`, for which the Potency result is “inactive”. As for `COc1ccc(-c2noc(CNC(=O)C(C)Oc3ccccc3)n2)cc1` (centres undefined), the entry is “inactive”.

As for `COCCOC(=O)c1[nH]c2c(c1C)C(=O)CC(c1ccc(OC)cc1)C2` (centres undefined), the Potency entry is “inactive”. As for `CCOC(=O)C1(Cc2ccccc2C)CCCN(C(=O)c2ccc(COC)o2)C1` (centres undefined), the entry is “inactive”. The same measure for `CCC(=O)/C(=C(/O)c1ccccc1)c1nc2ccccc2[nH]1`: 6.31 µM (active); for `COC(=O)Cn1cc(C(=O)c2cccs2)c2ccccc21`: “inactive”. As for `CN(C)CCCNC(=S)N1CCN(c2nc(-c3ccccc3)cs2)CC1`, the entry is “inactive”; as for `COc1cc(Nc2nc3ccc(Cl)cc3n3cnnc23)cc(OC)c1OC`, “inactive”.

On to `O=S(=O)(c1cccc(Cn2nnc(-c3ccc(F)cc3)n2)c1)N1CCOCC1`, for which the Potency entry is “inactive”.

Regarding `O=C(O)/C=C/c1cn(-c2ccccc2)nc1-c1cccs1`, the Potency result is “inactive”. The same measure for `O=Cc1c(NCCCN2CCCC2=O)c2ccccc2[nH]c1=O`: “inactive”; for `CC(=O)Nc1ccc(OCC(=O)NCc2ccc(C)cc2)cc1`: “inactive”; for `COc1cc2ccccc2cc1C(=O)Nc1nc(C)c(C(C)=O)s1`: “inactive”. As for `Fc1ccc2nc(Nc3nc4c(s3)CCCC4)sc2c1`, the Potency is 3.16 µM (active). As for `COc1cccc(CNC(=O)Cc2csc(Nc3nc(=S)[nH]c4ccccc34)n2)c1`, the Potency is 6.31 µM (active).

As for `Oc1ccc(Br)cc1/C=N/Nc1ccccn1`, the Potency is 5.62 µM (active). Regarding `COc1ccc(C(=O)NC2CCN(C(=S)Nc3ccccc3)CC2)cc1`, the Potency result is “inactive”. As for `CC(C)CCn1cnc2c1c(=O)n(CC(=O)NC(N)=O)c(=O)n2Cc1ccccc1`, the entry is “inactive”; as for `COc1ccc(C(=O)NC2CC(C)(C)Cc3c2cnn3-c2ccccc2C)o1` (centres undefined), “inactive”; as for `Cc1nn(C)cc1CNC(=O)Nc1ccc(Cl)cc1`, “inactive”.

For `NC(=O)c1cc2ccccc2o/c1=N/NC(=O)c1cccc(F)c1`, the Potency entry was “inactive”. Take `O=C(NNC(=S)NCc1ccccc1)c1ccc(OC(F)F)cc1`: the Potency result was “inactive”.

Turning to `COc1cccc(NC(=O)c2ccccc2SC)c1`, the Potency result was “inactive”. With `COCCn1c(N)c(NCc2ccccc2)c(=O)[nH]c1=O`, the Potency entry is “inactive”. As for `Cc1cccn2c(=O)c3cc(C(=O)NCC4CCCO4)c(=N)n(Cc4ccc(F)cc4)c3nc12` (centres undefined), the entry is “inactive”; as for `O=C(/C=C/c1ccc([N+](=O)[O-])o1)NNC(=O)c1ccc(F)cc1`, 2.82 µM (active); as for `Brc1cc(/C=N/n2cnnc2)oc1Br`, “inactive”.

In the case of `S=c1[nH]cc(-c2ccc(Cl)cc2)n1-c1ccccc1`, the Potency entry is “inactive”. Consider `O=C1CSC(=S)N1/N=C/c1ccc(O)c([N+](=O)[O-])c1`, for which the Potency is 8.91 µM (active). As for `CCOC(=O)c1c(C)c(C(=O)NCCc2ccc(S(N)(=O)=O)cc2)c(C)n1CC`, the entry is “inactive”. As for `CN(C)CCNC(=O)c1[nH]nc2c1CCc1ccccc1-2`, the entry is “inactive”; as for `Cc1ccc(C(=O)Cn2cccn2)cc1`, “inactive”. The same measure for `O=C(CCNS(=O)(=O)c1cccs1)N1CCN(c2ccc(F)cc2)CC1`: “inactive”; for `Cc1ccc(CN(Cc2cccnc2)C(=S)Nc2cccc(Cl)c2C)cc1`: 3.98 µM (active).
